Reference: the supplement of paper PMC13380429
Unmarked numbers belong to inactive results.

Tested on: Vero E6 infected with SARS-CoV-2
Experiment: inhibition of SARS-CoV-2 cytopathic effect; higher = more antiviral protection, active = above 15
Details: 48 h

SMILES	inhibition of SARS-CoV-2 cytopathic effect (1 nM)	inhibition of SARS-CoV-2 cytopathic effect (8.33 nM)	inhibition of SARS-CoV-2 cytopathic effect (100 nM)	inhibition of SARS-CoV-2 cytopathic effect (833.33 nM)	inhibition of SARS-CoV-2 cytopathic effect (10000 nM)
NCCCC[C@H](NC(=O)[C@@H](Cc1cc(Br)c(O)c(Br)c1)NC(=O)N1CCC(N2Cc3ccccc3NC2=O)CC1)C(=O)N1CCN(c2ccncc2)CC1	0.88%	0.87%	2.08%	-1.34%	0.72%
CCN1CCN(c2cc3c(cc2F)c(=O)c(C(=O)O)cn3C2CC2)CC1 [enrofloxacin]	2.85%	4.7%	2.54%	2.88%	5.39%
C[S+]([O-])c1ccc(-c2nc(-c3ccc(F)cc3)c(-c3ccncc3)[nH]2)cc1 (stereo not given)	-0.95%	1.29%	-1.08%	-1.33%	4.9%
C#C[C@]1(O)C=C[C@H]2[C@@H]3CCC4=CC(=O)CC[C@@H]4[C@H]3CC[C@@]21CC [gestodene]	0.01%	1.99%	-0.48%	-1.22%	1.3%
Cc1cc2c(cc1CC(=O)c1sccc1S(=O)(=O)Nc1onc(C)c1Cl)OCO2 [sitaxentan]	-0.88%	-1.81%	0.75%	1.22%	1.37%
O=S(=O)(O)CCSSCCS(=O)(=O)O [dimesna]	-0.79%	0.36%	0.65%	-1.27%	-1.4%
O=c1ncccn1[C@@H]1O[C@H](CO)[C@@H](O)[C@H]1O [zebularine]	-2.02%	-1.31%	1.93%	1.42%	-1.45%
Nc1nc(O)c2ncn(CCC(CO)CO)c2n1 [penciclovir]	-0.77%	-0.01%	-0.81%	0.81%	-2.4%
CCOC(=O)N1CCC(=C2c3ccc(Cl)cc3CCc3cccnc32)CC1 [loratadine]	1.77%	0.5%	0.11%	-0.88%	-4.61%
CO[C@H]1CC=C2CCN3CCC4=C(CC(=O)OC4)[C@]23C1	1.56%	-0.91%	1.32%	0.73%	1.37%
CN1[C@@H]2CC[C@H]1C[C@@H](OC(=O)N1Cc3ccccc3NC1=O)C2	-1.09%	-0.87%	1.69%	1.84%	-0.21%
Cn1cnc([N+](=O)[O-])c1Sc1ncnc2[nH]cnc12 [azathioprine]	-3.67%	2.21%	2.74%	3.46%	-3.46%
CCOC(=O)c1ccc(-c2ccc(OC(=O)N(C)Cc3cccc(-c4ccncc4)c3)cc2)cc1	2.8%	-0.08%	3.06%	4.52%	4.58%
CCOc1c(N2CCOCC2)cnn(C)c1=O [emorfazone]	-7.19%	-6.29%	-2.95%	-0.94%	0.67%
CC[C@H](CO)Nc1nc(NCc2ccccc2)c2ncn(C(C)C)c2n1 [roscovitine]	1.02%	2.46%	-0.4%	-1.46%	-0.57%
C[C@H](c1ccc2ccc(OC3CCC(C(F)(F)F)CC3)c(C(F)(F)F)c2c1)N1C2CCC1CC(C(=O)O)C2 (stereo not given in full) [autotaxin-modulator-1]	-1.22%	-0.49%	0.86%	0.12%	1.02%
CCN(CC)CCOC(=O)C(c1ccccc1)c1ccccc1 [adiphenine]	-1.11%	-0.19%	2.09%	1.64%	-0.25%
Cc1ccc(/C=N/NC(=O)c2ccccc2Oc2ccccc2)o1	-1.75%	-0.44%	-0.55%	0.13%	0.97%
CC(C)Cc1ccc([C@@H](C)C(=O)NS(C)(=O)=O)cc1 [reparixin]	2.11%	3.05%	3.66%	0.65%	4.19%
Fc1ccc2nc(CCC#Cc3ccccn3)cn2c1 [dipraglurant]	0.01%	0.17%	0.87%	1.2%	2.02%

SMILES	inhibition of SARS-CoV-2 cytopathic effect (1 nM)	inhibition of SARS-CoV-2 cytopathic effect (8.33 nM)	inhibition of SARS-CoV-2 cytopathic effect (100 nM)	inhibition of SARS-CoV-2 cytopathic effect (833.33 nM)	inhibition of SARS-CoV-2 cytopathic effect (10000 nM)
Clc1ccc2nsnc2c1NC1=NCCN1 [tizanidine]	2.21%	4.56%	1.5%	2.93%	0.03%
CC(=O)OCC(=O)[C@@]1(O)CC[C@H]2[C@@H]3CCC4=CC(=O)CC[C@]4(C)[C@H]3C(=O)C[C@@]21C [cortisone-acetate]	-0.91%	-1.31%	-1.03%	0.49%	0.27%
CC(=O)OCC(=O)[C@@]1(O)[C@@H](C)C[C@H]2[C@@H]3CCC4=CC(=O)C=C[C@]4(C)[C@@]3(F)[C@@H](O)C[C@@]21C [betamethasone-acetate]	-1.36%	0.805%	0.555%	0.57%	-0.935%
Cc1c(O)cccc1C(=O)N[C@@H](CSc1ccccc1)[C@H](O)CN1C[C@H]2CCCC[C@H]2C[C@H]1C(=O)NC(C)(C)C [nelfinavir]	-4.7%	-3.72%	-1.32%	3.72%	43.2% (active)
CCCCCCOc1nsnc1C1=CCCN(C)C1 [xanomeline]	0.86%	-0.07%	-1.23%	-1.94%	-0.8%
Cn1cc(C2=C(c3cn(CCCSC(=N)N)c4ccccc34)C(=O)NC2=O)c2ccccc21 [bisindolylmaleimide-IX]	-1.28%	-0.79%	-3.04%	1%	-1.54%
COc1ccc(O)c(C(C)(C)C)c1.COc1ccc(O)cc1C(C)(C)C [butylated-hydroxyanisole]	-2.13%	-2.11%	-2.79%	0.85%	-1.88%
Cc1cc(C2CCCCC2)n(O)c(=O)c1 [ciclopirox]	0.88%	1.21%	0.99%	-0.09%	-2.68%
Cc1cn([C@H]2O[C@@H](CO)[C@H](O)[C@H]2F)c(=O)[nH]c1=O [clevudine]	3.12%	-0.16%	1.71%	2.27%	1.38%
N[C@@H](CCNCc1ccc(Cl)cc1)C(=O)N1CCCCC1	0.82%	-0.55%	-2.08%	-1.49%	-1.28%
CCCCCCCCCC(=O)O[C@H]1CC[C@H]2[C@@H]3CCC4=CC(=O)CC[C@@H]4[C@H]3CC[C@]12C [Nandrolone decanoate]	0.16%	0.18%	-0.72%	0.02%	-4.93%
CCOC(=O)C1=C(C)NC(C)=C(C(=O)OC)[C@@H]1c1cccc([N+](=O)[O-])c1 (racemic) [nitrendipine]	1.59%	0.33%	-3.74%	-0.45%	4.26%
OC(CCCN1CCCCC1)(c1ccccc1)c1ccccc1 [diphenidol]	-5.55%	-3.34%	-2.4%	-1.92%	-2.8%
CCCCOc1cc(CC2CNC(=O)N2)ccc1OC (stereo not given)	-0.73%	1.6%	-3.01%	-0.63%	-1.88%
COc1ccc([C@@H]2CC(=O)c3c(O)cc(O[C@@H]4O[C@H](CO)[C@@H](O)[C@H](O)[C@H]4O[C@@H]4O[C@@H](C)[C@H](O)[C@@H](O)[C@H]4O)cc3O2)cc1O [neohesperidin]	-2.2%	0.62%	2.24%	-0.64%	-3.03%
N=C(N)N [guanidine]	-0.16%	0.17%	-2.15%	-3.58%	-6.14%
NCCCCCNCC12CC3CC(CC(C3)C1)C2	2.39%	1.74%	0.57%	2.97%	-1.44%
Clc1ccc(CO/N=C(\Cn2ccnc2)c2ccc(Cl)cc2Cl)c(Cl)c1 [oxiconazole]	-0.54%	0.43%	1.05%	0.68%	-1.24%
CCOc1ccc(Cc2cc([C@@H]3O[C@H](SC)[C@@H](O)[C@H](O)[C@H]3O)ccc2Cl)cc1 [sotagliflozin]	-0.94%	-2.52%	-1.14%	-3.56%	-3.65%
